The list is not random: actives were taken first. Their share in the collection is about 1.2%.
RGS16-Gao HTS: modulators of RGS16 binding to Galphao, primary screen, biochemical, human proteins, multiplexed bead flow cytometry; bead-based flow cytometry RGS16-Galphao binding, fluorescence; actives lie on both sides; 220,000 compounds, 0.38% hits; binding response (% of control), % at 10 µM; Regulator of G-protein signaling 16 (Homo sapiens) + Guanine nucleotide-binding protein …; call rule not given here;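 note: Galphao activated by GDP with aluminum fluoride before binding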
Target sequence (O15492 whole entry, looked up): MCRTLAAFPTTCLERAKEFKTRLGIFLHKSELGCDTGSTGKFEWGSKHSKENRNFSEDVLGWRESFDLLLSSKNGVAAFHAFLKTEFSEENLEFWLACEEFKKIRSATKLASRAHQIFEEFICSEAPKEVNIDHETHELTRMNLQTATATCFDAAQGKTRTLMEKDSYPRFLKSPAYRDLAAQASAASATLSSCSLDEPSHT
Target sequence (P09471 whole entry, looked up): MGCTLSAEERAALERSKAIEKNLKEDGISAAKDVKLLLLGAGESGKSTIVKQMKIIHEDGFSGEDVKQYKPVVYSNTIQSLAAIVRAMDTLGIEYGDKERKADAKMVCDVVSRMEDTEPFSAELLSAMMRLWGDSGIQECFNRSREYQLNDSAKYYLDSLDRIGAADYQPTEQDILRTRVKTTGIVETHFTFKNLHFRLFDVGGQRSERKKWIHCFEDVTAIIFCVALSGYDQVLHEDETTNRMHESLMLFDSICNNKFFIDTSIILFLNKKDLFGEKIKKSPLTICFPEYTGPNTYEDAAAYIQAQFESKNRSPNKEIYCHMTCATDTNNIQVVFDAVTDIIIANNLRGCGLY
RGS4-Gao reg: modulators of RGS4 binding to Galphao, primary screen, biochemical, multiplexed bead flow cytometry | Guanine nucleotide-binding protein G(o) subunit alpha (Homo sapiens), P09471 | actives lie on both sides | binding response (% of control), % at 10 µM | 220,000 compounds, 0.33% hits | AID 1415, 2008; in the data active = binding response below about 49% or above about 150%; inactive = in between;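 note: fluorescent Galphao activated with aluminum fluoride binding bead-coupled RGS4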
Target sequence (P09471 whole entry, looked up): as above
RGS7-Gao: RGS7-Galphao binding modulators, primary screen, biochemical, multiplexed bead flow cytometry; binding response (% of control), % at 10 µM; 220,000 compounds, 0.35% hits; actives lie on both sides; Guanine nucleotide-binding protein G(o) subunit alpha (Homo sapiens), P09471; in the data active = binding response below about 49% or above about 150%; inconclusive = no clear call, values can overlap the other calls; inactive = in between;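 note: fluorescent Galphao held in activated GDP-AlF4 state binding bead-coupled RGS7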
Avidin bead fluor: green autofluorescence of compounds with avidin beads – biophysical, 488/530 nm, flow cytometry, artefact control, profiling panel; compound fluorescence 488/530 nm; hits give high values; fluorescence (KMESF) at 10 µM; 220,000 compounds, 0.38% hits; AID 1775, 2009; in the data active = fluorescence above about 47
RGS8-Gao: RGS8-Galphao binding modulators, primary screen, biochemical, multiplexed bead flow cytometry; Guanine nucleotide-binding protein G(o) subunit alpha (Homo sapiens), P09471; response (percent of control binding), % at 10 µM; AID 1423, 2008; 220,000 compounds, 0.34% hits; actives lie on both sides; in the data active = response below about 60% or above about 140%; inactive = in between;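 note: Galphao activated as the GDP aluminium fluoride complex binding bead-coupled RGS8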
GSH fluor: compound fluorescence on glutathione beads, profiling panel, artefact control, biophysical, 488/530 nm, flow cytometry | 190,000 compounds, 0.25% hits | AID 1776, 2009 | fluorescence (KMESF) at 10 µM | GSH beads flow cytometry, compound fluorescence 488/530 nm; hits give high values; in the data active = fluorescence above about 89;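 note: glutathione beads carrying GST-tagged Bcl family fusion proteins plus one bare bead set; values are compound well signal with DMSO vehicle wells as background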
* marks the source's active call; other numbers are inactive results.

Screening Oc1ccc(C=Nc2cccc3ncccc23)c(O)c1 returned RGS16-Gao HTS 101, RGS4-Gao reg 99, RGS7-Gao 97, Avidin bead fluor 15, RGS8-Gao 102 and GSH fluor 23.
O=C(O)c1cc2nc3c(c(C(F)(F)F)n2n1)CCc1ccccc1-3 was read as RGS16-Gao HTS -6.0*, RGS4-Gao reg -12*, RGS7-Gao 1.4*, RGS8-Gao 19* and GSH fluor 9.
`Cc1ccc(C(O)CSc2nnc(-c3ccc4ccccc4c3)n2C)cc1` (centres undefined) gave RGS16-Gao HTS 99, RGS4-Gao reg 97, RGS7-Gao inconclusive, Avidin bead fluor 7 and RGS8-Gao 99.
CCN(CC)CCNc1nc(-c2ccco2)c2c(c1C#N)CC(C)(C)OC2 was read as RGS16-Gao HTS 116, RGS4-Gao reg 106, RGS7-Gao 107, Avidin bead fluor 48*, RGS8-Gao 106 and GSH fluor 15.
Screening C=CCn1c(SCC(=O)NC(=O)NCc2ccco2)nc2sc(CC)cc2c1=O returned RGS16-Gao HTS 100, RGS4-Gao reg 89, RGS7-Gao 90, Avidin bead fluor 5, RGS8-Gao 101 and GSH fluor 267*.
`C=CCNC(=O)c1ccc(Cn2c(=S)[nH]c3cc4c(cc3c2=O)OCO4)cc1` gave RGS16-Gao HTS 101, RGS4-Gao reg 101, RGS7-Gao 107, Avidin bead fluor 47*, RGS8-Gao 100 and GSH fluor 16.
O=C(Nc1ccccc1N(C(=O)c1ccco1)S(=O)(=O)c1cccs1)c1ccco1 was read as RGS16-Gao HTS 102, RGS4-Gao reg 99, RGS7-Gao 99, Avidin bead fluor 6, RGS8-Gao 101 and GSH fluor 275*.
For COc1ccc(N2CCN(C(=O)CC34CC5CC(CC(C5)C3)C4)CC2)c([N+](=O)[O-])c1 the results were RGS16-Gao HTS 69, RGS4-Gao reg 100, RGS7-Gao 103, Avidin bead fluor 4, RGS8-Gao 97 and GSH fluor 8.
Screening CCC(CC)NC(=O)c1ccc2nc[nH]c2c1 returned RGS16-Gao HTS 102, RGS4-Gao reg 103, RGS7-Gao 96, Avidin bead fluor 9, RGS8-Gao 102 and GSH fluor 262*.
For CCOC(=O)c1cc(-c2ccc(C)cc2)n(CCC(=O)NC(C)CC)c1C (centres undefined) the results were RGS16-Gao HTS 102, RGS4-Gao reg 102, RGS7-Gao 105, Avidin bead fluor 64*, RGS8-Gao 100 and GSH fluor 19.
`O=C(NCc1ccc(F)cc1)c1ccc(Br)o1` gave RGS16-Gao HTS 103, RGS4-Gao reg 101, RGS7-Gao inconclusive, Avidin bead fluor 10, RGS8-Gao 104 and GSH fluor 13.
`CC1NC(=O)NC1CCCCC(=O)O` (centres undefined) gave RGS16-Gao HTS 55, RGS4-Gao reg 102, RGS7-Gao 102, Avidin bead fluor 4, RGS8-Gao 95 and GSH fluor 243*.
CN(C)NC(=O)C12CCC(C)(C(=O)O1)C2(C)C (centres undefined) was read as RGS16-Gao HTS 103, RGS4-Gao reg 99, RGS7-Gao 97, Avidin bead fluor 14, RGS8-Gao 102 and GSH fluor 10.
`O=C1CC(c2ccccc2)=Nc2ccccc2N1` gave RGS16-Gao HTS 97, RGS4-Gao reg 103, RGS7-Gao 100, Avidin bead fluor 13, RGS8-Gao 101 and GSH fluor 37.
`COc1ccc(C(=O)Nc2cc(C(C)=O)c(C)oc2=O)cc1` gave RGS16-Gao HTS 101, RGS4-Gao reg 100, RGS7-Gao inconclusive, Avidin bead fluor 9, RGS8-Gao 101 and GSH fluor 15.
Screening CSCCC1NC(=O)N(CC(=O)Nc2ccc(-c3ccccc3)cc2)C1=O (centres undefined) returned RGS16-Gao HTS 101, RGS4-Gao reg 104, RGS7-Gao inconclusive, Avidin bead fluor 6 and RGS8-Gao 101.
Screening COc1cc(C(=O)OCC#N)ccc1OCc1c(C)noc1C returned RGS16-Gao HTS 100, RGS4-Gao reg 104, RGS7-Gao inconclusive, Avidin bead fluor 9 and RGS8-Gao 100.
Cc1csc2ncnc(N3CCN(C(=S)Nc4ccc(F)cc4F)CC3)c12 was read as RGS16-Gao HTS 92, RGS4-Gao reg 96, RGS7-Gao inconclusive, Avidin bead fluor 7 and RGS8-Gao 100.
Screening CC(C)CNC(=O)CC(c1ccccc1)c1ccccc1 returned RGS16-Gao HTS 86, RGS4-Gao reg 86, RGS7-Gao 102, Avidin bead fluor 9, RGS8-Gao 95 and GSH fluor 15.
O=C1NC(=O)C(CC(=O)N(c2ccccc2)C2(C(=O)NC3CCCC3)CCCCC2)N1 (centres undefined) was read as RGS16-Gao HTS 102, RGS4-Gao reg 102, RGS7-Gao 111, Avidin bead fluor 52*, RGS8-Gao 101 and GSH fluor 29.
For C=CCOc1cccc(/C=N/NC(=O)CN(c2cc(Cl)ccc2OC)S(=O)(=O)c2ccc(C)c([N+](=O)[O-])c2)c1 the results were RGS16-Gao HTS 122, RGS4-Gao reg 117, RGS7-Gao 121, Avidin bead fluor 34, RGS8-Gao 98 and GSH fluor 196*.
Screening O=C(CSc1nnc(-c2ccncc2)n1-c1ccc(Cl)cc1)N1CCOCC1 returned RGS16-Gao HTS 104, RGS4-Gao reg 107, RGS7-Gao 132, Avidin bead fluor 77*, RGS8-Gao 98 and GSH fluor 18.
Screening O=C(COC(=O)c1cccnc1)Nc1ccc2c(c1)OCO2 returned RGS16-Gao HTS 102, RGS4-Gao reg 98, RGS7-Gao 104, Avidin bead fluor 10, RGS8-Gao 101 and GSH fluor 10.
`NC(N)=NCC(O)CN(c1ccccc1)c1ccccc1` (centres undefined) gave RGS16-Gao HTS 99, RGS4-Gao reg 102, RGS7-Gao inconclusive, Avidin bead fluor 7 and RGS8-Gao 101.
`COc1ccccc1-c1noc(-c2cc(OC)c(OC)c(OC)c2)n1` gave RGS16-Gao HTS 112, RGS4-Gao reg 106, RGS7-Gao 103, Avidin bead fluor 26, RGS8-Gao 105 and GSH fluor 21.
CC(=O)NNC(=S)NCCc1ccccc1 was read as RGS16-Gao HTS 110, RGS4-Gao reg 106, RGS7-Gao 135, Avidin bead fluor 96*, RGS8-Gao 101 and GSH fluor 12.

Source: PubChem BioAssay (NMMLSC)
